Pf growth 96h: Primary qHTS for delayed death inhibitors of the malarial parasite plastid, 96 hour incubation; P. falciparum luciferase reporter growth, 96 h; hit rate 6.9% among 320,000; AID 504834, 2011; Potency, µM (highest dose often 28.7 µM), inactives show top-dose activity change, negative = inhibition, most hits filed as inhibitors; also: potency is read from the fitted curve at half-maximal effect; % is scaled to controls: 0 for no effect and ±100 for the full control effect
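Two-generation exposure (96 h) targets delayed-death phenotype. Reporter parasites carrying integrated firefly luciferase, in red cells at 2% hematocrit and 0.05% parasitemia final, kept at 37 C, 5% CO2; luminescence loss indicates inhibition.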
SARS PLP yeast: qHTS of Yeast-based Assay for SARS-CoV PLP; S. cerevisiae expressing SARS-CoV PLpro, growth rescue; Potency, µM (top dose mostly 32.9 µM), for the others: at the top dose activity, positive = growth rescue, hits mostly activators; hit rate 0.19% among 330,000; AID 485353, 2010; calls by dose curve; also: potency is read from the fitted curve at half-maximal effect; 0% is about no effect; nearly all actives have a fitted effect of over 55% in size
Pf growth 48h: Primary qHTS for delayed death inhibitors of the malarial parasite plastid, 48 hour incubation; hit rate 5.9% among 310,000; P. falciparum luciferase growth in erythrocytes, 48 h; Potency, µM (titrated, usually from 28.7 µM), without a hit: at the top dose activity change, negative = inhibition, actives largely listed as inhibitors; AID 504832, 2011; also: potency is read from the fitted curve at half-maximal effect; % is scaled to controls: 0 for no effect and ±100 for the full control effect
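Luciferase-expressing parasites in RBCs, 2% Hct / 0.1% parasitemia final; RPMI 1640 + 0.5% Albumax; 37 C, 5% CO2, one generation; luminescence read-out, lower signal = inhibition.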
Shiga toxin inh: A qHTS for Small Molecule Inhibitors of Shiga Toxin. inhibition, % at 38.7 µM. hit rate 9.2% among 290,000. AID 2315, 2010. Vero cells, Shiga toxin protein synthesis inhibition reporter; in the data active = inhibition mostly above about 28%, no sharp cut-off; inactive = mostly below about 43%; also: 0% is about no effect
AMA1 RON2 block: qHTS for Inhibitors of AMA1-RON; Towards Development of Antimalarial Drug Lead: Primary Screen. Plasmodium falciparum AMA1 (3D7) - RON2 peptide interaction. AlphaScreen AMA1-biotinylated RON2 peptide binding. Potency, µM (series often up to 58.2 µM), for the others: top-dose activity change, negative = inhibition, actives largely listed as inhibitors. hit rate 0.2% among 360,000. AID 720542, 2013;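 also: potency is read from the fitted curve at half-maximal effect; 0% = vehicle wells and -100% = peptide control; nearly all actives have a fitted effect of over 45% in size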
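AMA1 (3D7) with his tag at 25 nM final met compounds first, then biotinylated RON2 peptide at 25 nM; detection used donor plus acceptor beads, 10 µg/mL apiece, read by AlphaScreen after 30 min at room temperature.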
CHX counter: Cycloheximide Counterscreen for Small Molecule Inhibitors of Shiga Toxin. cell reporter, cycloheximide protein synthesis inhibition counterscreen. max response, %. hit rate 12% among 300,000; in the data active = max response mostly above about 13%, no sharp cut-off; inactive = mostly below about 14%; also: read at 38.3 µM for the half of the compounds with a filed dose; 0% is about no effect
An asterisk follows results filed as active; i = inactive; ? = inconclusive; nt = not tested or not shown; + = active, no number. Only some compounds are listed: those with a hit (about 19% of all), similar ones and a draw of the others. Unless noted, calls follow the shape of the dose curve; as a rule, active = well fitted curve in the direction sought with a large enough effect; inconclusive = small, poorly fitted or top-dose-only effect, or another doubt; inactive = no such curve, though single readings can be large; an effect the other way counts as inactive or inconclusive.

SMILES	Pf growth 96h	SARS PLP yeast	Pf growth 48h	Shiga toxin inh	AMA1 RON2 block	CHX counter
Cc1nn(C(=O)c2nn(C)cc2[N+](=O)[O-])c(C)c1Cl	-16.7%	-3.5%	15.1%	-11.4	-6.0%	-3.0
Cc1ccccc1NC(=O)c1cccc(C(=O)Nc2ccccc2C)n1	-20.5%	5.1%	2.5%	-10.3	10.5%	-1.5
COc1nccnc1NS(=O)(=O)c1ccc(NC(=O)c2cccc(C)c2)cc1	?	0.2%	7.5%	31.9	13.9%	0.8
COc1ccc(-n2c(Cn3c(=O)sc4ccccc43)nnc2SC)cc1	1.85µM*	3.9%	2.7%	-1.3	-11.1%	-2.2
COc1ccc(C(CNC(=O)c2ccc(OC)c(S(=O)(=O)N3CCCC3)c2)N2CCCC2)cc1 (stereo not drawn)	10.4µM*	-7.5%	?	nt	-6.4%	nt
CC(=O)Nc1ccc(NC(=O)C(C)OC(=O)/C=C/c2ccc3c(c2)OCO3)cc1 (stereo not drawn)	27.6%	-1.1%	9.1%	nt	1.3%	nt
Cc1cccc(-n2ccnc2CN2CCN(C3CCCC3)C(CCO)C2)c1 (stereo not drawn)	6.57µM*	0.8%	-14.0%	-1.5	-1.7%	5.1
CC(=O)Nc1ccc(-n2cc(-c3ccccc3)[nH]c2=S)cc1	5.9%	0.6%	-11.5%	5.9	83.0%	5.4
CC1(C)OC(=O)C(=CNn2cnc3ccccc3c2=O)C(=O)O1	36.8%	-1.6%	39.4%	29.1	6.2%	32.3*
CCc1nc(N2CCN(C(=O)c3ccco3)CC2)c(C#N)c2c1COC(C)(C)C2	?	-9.4%	10.4µM*	-2.5	-1.9%	3.0
Cc1nn(C)c(-c2n[nH]c(=S)n2-c2ccccc2)c1Cl	9.8%	3.9%	12.2%	+	1.6%	10.2
O=C(Cc1ccccc1)Nc1ccc(NC(=O)c2ccccc2)c(Cl)c1	?	-5.1%	0.0%	1.8	0.0%	1.7
Cc1c(-c2cc(Br)ccc2O)nc2cc3c(cc2c1C)OCO3	?	-0.6%	nt	47.4*	-13.0%	37.9*
CCNC(=O)C1(C)CCCN(C(=O)c2ccc3c(c2)C(C)(C)CCC3(C)C)C1 (stereo not drawn)	nt	nt	nt	nt	-4.9%	nt
Cc1ccc(C(=O)N2N=C(CC(C)C)CC2(O)C(F)(F)F)o1 (stereo not drawn)	-3.6%	-0.4%	?	14.6	45.2%	-1.3
CCOCCCNC(=O)c1cc2c(=O)[nH]c3ccccc3c2s1	0.2%	-1.1%	?	3.9	-5.2%	0.3
Cc1nn(C)c(C)c1S(=O)(=O)N(CC(=O)N1CCc2ccccc2C1)c1ccc(C(C)C)cc1	-0.8%	-1.0%	nt	-9.3	-2.0%	-7.3
O=c1cc(-c2ccccc2)cc(-c2ccccc2)n1CCCO	?	-1.7%	9.28µM*	nt	39.1%	nt
NC(=O)c1nn(-c2ccccc2)nc1N	-14.1%	-0.7%	16.5%	16.5	-21.4%	17.6*
CCOc1c(/C=C(\C#N)C(N)=O)c2ccccc2n1CC	13.1µM*	13.8%	3.9%	-5.1	-3.8%	-2.3
Cc1ccc(/C=N/NC(=O)c2ccc(C(=O)N/N=C/c3ccc(C)s3)o2)s1	?	-1.9%	?	-2.8	5.7%	1.3
COc1ccc(CNC(=O)CC[C@H]2O[C@@H](n3cnc4c(NC(=O)c5ccccc5)ncnc43)[C@H](O)[C@@H]2O)cc1	nt	nt	nt	nt	-2.3%	nt
C/C(=C\C(=O)c1ccccc1)Nc1ccc(Br)c(Cl)c1	65.6%	4.8%	60.1%	97.8	-10.8%	22.6*
O=C(c1ccc(F)cc1)c1ccc(N2CCCCC2)cc1	-13.3%	-3.9%	88.0%	97.0*	37.1%	60.8*
CCc1ccc(Nc2n[n+](-c3ccccc3)c(-c3cc(OC)c(OC)cc3Br)s2)cc1	11.7µM*	5.9%	?	-9.4	63.4%	2.0
SMILES	Pf growth 96h	SARS PLP yeast	Pf growth 48h	Shiga toxin inh	AMA1 RON2 block	CHX counter
CC(=O)N1CCN(C(=S)Nc2ccc(SC(F)F)cc2)CC1	6.5%	-0.6%	2.1%	-13.4	11.5%	1.0
O=[N+]([O-])c1cccc(/C=N/N2CCN(c3ccccn3)CC2)c1	-27.3%	-13.3%	33.3%	1.0	-0.3%	15.3*
COc1ccc(-c2cc(C(=O)N(C)CC(=O)Nc3ccccc3Br)c3ccccc3n2)cc1OC	9.28µM*	-7.4%	8.28µM*	nt	9.6%	nt
O=C(NCc1c(O)ccc2ccccc12)c1ccccc1	10.4µM*	-2.9%	?	10.9	-6.5%	2.1
N#C/C(=C\c1cccnc1)c1nc2ccccc2[nH]1	?	0.1%	?	57.4*	60.6%	36.2*
CCCc1cc(=O)oc2cc(OC(C)C(=O)NC3CC(C)(C)NC(C)(C)C3)ccc12 (stereo not drawn)	?	2.9%	?	4.7	-2.1%	-1.7
Cc1ccc(-n2c(=O)[nH]cc(C(=O)Nc3ccc4c(c3)OCO4)c2=O)cc1C	3.9%	-1.5%	3.5%	-5.6	4.6%	-2.7
N#C/C(=C\c1ccccc1C(=O)O)c1nc2ccccc2[nH]1	-1.2%	0.6%	?	49.0*	83.3%	16.9*
O=C(NCc1ccncc1)c1cn(-c2ccccc2)nc1-c1cccnc1	?	-0.7%	14.7µM*	-8.5	4.9%	-4.6
COc1ccc(COC(=O)C2=C(C)NC(=O)NC2c2ccc(O)c(OC)c2)cc1 (stereo not drawn)	10.4µM*	-2.5%	nt	-4.7	-5.1%	-3.9
C=CCn1c(SCC(=O)N(C)CC(=O)Nc2ccc(C)cc2)nnc1-c1ccncc1	nt	18.4%	nt	nt	-2.5%	nt
S=C(NCC1CCCO1)N1CCN(c2ccccc2)CC1 (stereo not drawn)	4.65µM*	-3.7%	30.8%	-4.7	2.4%	-3.0
COc1cccc(NC(=O)c2cc(-c3ccc(C)o3)nc3ccccc23)c1	-42.0%	-4.5%	?	14.9	-5.5%	7.1
COc1ccc(C2=CC(=O)C[C@H](c3ccc(F)cc3)C2)c(OC)c1	?	1.6%	?	nt	-10.8%	nt
CC(OC(=O)Cc1cccc(C(F)(F)F)c1)C(=O)Nc1ccc(Cl)cn1 (stereo not drawn)	38.5%	-6.0%	10.4%	-5.7	8.5%	9.4
O=C(CCNS(=O)(=O)c1cccs1)NCc1ccccc1	nt	6.6%	9.9%	-14.4	10.1%	-1.1
COc1ccc(NC(=O)c2cc(CC(C)C)on2)cc1OC	?	-2.6%	98.6%	+	-4.1%	42.1*
COc1ccc(C(=O)C[n+]2cccc(Br)c2)cc1	-17.3%	0.8%	?	33.5	-5.7%	9.7*
Cc1cc(C)c(C(=O)c2ccc(C(=O)NC(C)(C)C)cc2)c(C)c1	3.29µM*	-2.3%	nt	-10.1	9.5%	-1.5
COc1ccccc1OCCSc1nc(N)cc(N)n1	106.6%	-9.2%	96.2%	+	-15.6%	22.0
CC(=O)c1cccc(NC(=O)c2cnn(-c3ccccc3)c2C)c1	97.7%	0.7%	97.2%	89.9*	-3.5%	45.1*
O=C(COC(=O)c1ccc(-n2cnnn2)cc1)c1ccc(Br)cc1	?	-6.4%	?	nt	-8.2%	nt
O=C(Oc1ccc(/C=N/NC(=O)c2ccco2)cc1)c1ccccc1	-106.6%	-6.1%	?	nt	0.0%	nt
COC(=O)C1=C(C)N(c2ccc(S(N)(=O)=O)cc2)C(=O)C1	85.6%	4.4%	nt	5.5	-0.1%	-2.5

Assay outcomes: PubChem BioAssay, National Center for Advancing Translational Sciences (NCATS)
